{"source": "PubChem BioAssay (EPA / NIEHS)", "note": "Active and inactive are the calls of the source. How the source made its calls: active means hit-call score of the fitted dose curve at least 0.9, where 1 is the maximum; inactive means score below 0.9."}
{"read-out": "Peroxisomal acyl-coenzyme A oxidase 1 (ACOX1) gene, ACOX1 (gene 51)", "assay": "LTEA_HepaRG_ACOX1: Life Technologies and Expression Analysis (LTEA) Assay for Peroxisomal acyl-coenzyme A oxidase 1 (ACOX1) gene using HepaRG (AID 2283467)", "conditions": "mRNA level, 48 h; actives raise or lower the signal", "how_it_was_run": "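ACOX1 transcript levels were quantified by TaqMan qRT-PCR against three housekeeping genes after 48 h chemical exposure of differentiated human HepaRG cells. Exposure used eight half-log steps topping at 100 uM, 0.5% DMSO vehicle, in duplicate. Bidirectional curve fits were made relative to DMSO.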"}
{"compound": "c1ccc2occc2c1", "outcome": "inactive"}
{"compound": "CCN(CC)CCOc1ccc(C(=C(Cl)c2ccccc2)c2ccccc2)cc1", "AC50": "13.3 µM (active)"}
{"compound": "Oc1ccccc1O", "outcome": "inactive"}
{"compound": "CCc1nc(N)nc(N)c1-c1ccc(Cl)cc1", "AC50": "18.6 µM (active)"}
{"compound": "Cc1cc(SC2=C(O)C[C@@](CCc3ccc(N)cc3)(C(C)C)OC2=O)c(C(C)(C)C)cc1CO", "outcome": "inactive"}
{"compound": "O=C(O)CC(O)(CC(=O)O)C(=O)O", "outcome": "inactive"}
{"compound": "O=C(NS(=O)(=O)/C=C/c1cccs1)c1ccc(F)cc1Br", "outcome": "inactive"}
{"compound": "O=C1CCCCC1", "outcome": "inactive"}
{"compound": "CCCCCCCCCCCCCCOS(=O)(=O)O", "outcome": "inactive"}
{"compound": "Nc1nc(=S)c2[nH]cnc2[nH]1", "AC50": "12.2 µM (active)"}
{"compound": "COc1ccc(OC(F)(F)F)cc1CN[C@H]1CCCN[C@H]1c1ccccc1", "AC50": "64.3 µM (active)"}
{"compound": "CC(=O)OCC(COC(C)=O)OC(C)=O", "outcome": "inactive"}
{"read-out": "Alkaline Phosphatase, Placental (ALPP) gene, ALPP (gene 250)", "assay": "LTEA_HepaRG_ALPP: Life Technologies and Expression Analysis (LTEA) Assay for Alkaline Phosphatase, Placental (ALPP) gene using HepaRG (AID 2283468);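 on AC50: differentiated human HepaRG liver cells in serum-free induction medium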", "conditions": "mRNA level, 48 h; actives raise or lower the signal", "how_it_was_run": "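ALPP transcript level, measured by qRT-PCR and normalized to three housekeeping genes (ACTB, GAPDH, POLR2A), after 48 h dosing of differentiated HepaRG in serum-free induction medium. Top concentration 100 uM with half-log dilutions (8 points, 0.5% DMSO, duplicates); bidirectional fitting relative to DMSO.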"}
{"compound": "CN(C)CCCN1c2ccccc2Sc2ccc(Cl)cc21", "AC50": "11.8 µM (active)"}
{"compound": "c1ccc2occc2c1", "outcome": "inactive"}
{"compound": "NC(=Nc1ccccc1)Nc1ccccc1", "outcome": "inactive"}
{"compound": "CCN(CC)CCOc1ccc(C(=C(Cl)c2ccccc2)c2ccccc2)cc1", "AC50": "22.6 µM (active)"}
{"compound": "NCCOCCOCCN", "outcome": "inactive"}
{"compound": "Oc1ccccc1O", "outcome": "inactive"}
{"compound": "CCc1nc(N)nc(N)c1-c1ccc(Cl)cc1", "AC50": "44.2 µM (active)"}
{"compound": "Cc1cc(SC2=C(O)C[C@@](CCc3ccc(N)cc3)(C(C)C)OC2=O)c(C(C)(C)C)cc1CO", "outcome": "inactive"}
{"compound": "CCCCC(CC)CO", "note": "(configuration not stated)", "outcome": "inactive"}
{"compound": "Nc1nc(Cl)nc2c1ncn2[C@H]1C[C@H](O)[C@@H](CO)O1", "outcome": "inactive"}
{"compound": "O=C(O)CC(O)(CC(=O)O)C(=O)O", "outcome": "inactive"}
{"compound": "O=C(NS(=O)(=O)/C=C/c1cccs1)c1ccc(F)cc1Br", "outcome": "inactive"}
{"compound": "CC(COCC(C)OC(=O)c1ccccc1)OC(=O)c1ccccc1", "note": "(configuration not stated)", "outcome": "inactive"}
{"compound": "Cc1cn([C@H]2C=C[C@@H](CO)O2)c(=O)[nH]c1=O", "outcome": "inactive"}
{"compound": "C#CC(O)C(CC)CCCC", "note": "(configuration not stated)", "outcome": "inactive"}
{"compound": "CSc1ccc(Oc2ccc(S(N)(=O)=O)cc2CN(C)C)cc1C", "AC50": "54.5 µM (active)"}
{"compound": "CCCCOC(=O)CCCCC(=O)OCCCC", "outcome": "inactive"}
{"compound": "N[C@@H](Cc1c[nH]c2ccccc12)C(=O)O", "outcome": "inactive"}
{"compound": "CCCCC(CC)COP(=O)(OCC(CC)CCCC)OCC(CC)CCCC", "note": "(configuration not stated)", "outcome": "inactive"}
{"compound": "CC(N)=O", "outcome": "inactive"}
{"compound": "O=C1CCCCC1", "outcome": "inactive"}
{"compound": "O=NO", "outcome": "inactive"}
{"compound": "Cc1cc(Cc2ccc(N)c(C)c2)ccc1N", "outcome": "inactive"}
{"compound": "CCCCCCCCCCCCCCOS(=O)(=O)O", "outcome": "inactive"}
{"compound": "Nc1nc(=S)c2[nH]cnc2[nH]1", "outcome": "inactive"}
{"compound": "COc1ccc(OC(F)(F)F)cc1CN[C@H]1CCCN[C@H]1c1ccccc1", "outcome": "inactive"}
{"compound": "CC(=O)S[C@H](C(=O)N[C@H]1Cc2ccccc2[C@H]2CCC[C@@H](C(=O)O)N2C1=O)C(C)C", "outcome": "inactive"}
{"compound": "CC(=O)OCC(COC(C)=O)OC(C)=O", "outcome": "inactive"}
{"compound": "O=C1O[C@H]([C@H](O)CO)C(O)=C1O", "outcome": "inactive"}
{"compound": "CC(=O)OC1CC(C)OC(C)O1", "note": "(configuration not stated)", "outcome": "inactive"}
